“And” between values parts separate entries of the source, which are not always exact repeats. Equal values may be shown once. Unmarked numbers belong to inactive results. Results filed as inconclusive are left out. Where a call stands in place of a potency, no number is given. The source made the active and inactive calls. Unless noted, calls come from the whole dose curve; as a rule, active = well fitted curve in the direction sought with a large enough effect in the repeat runs; inconclusive = weak or mixed curves; inactive = no such curve, though single readings can be large; an effect the other way counts as inactive or inconclusive.
What was measured:
[1] = qHTS assay for small molecules that induce genotoxicity in human embryonic kidney cells expressing luciferase-tagged ATAD5 (AID 651632); note: nearly all actives have a fitted effect of over 15% in size; note: potency is the fitted concentration of half-maximal effect
Method in brief: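 DMSO vehicle served as the control. HEK293T reporter cells, 16 hr at 37C, then 30 min Amplite at room temperature; ATAD5 induction is measured as luciferase activity.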

[2] = qHTS assay for small molecule agonists of the p53 signaling pathway - cell viability (AID 651633; calls by dose curve; note: nearly all actives have a fitted effect of over 30% in size; note: potency is the fitted concentration of half-maximal effect)
Method in brief: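 Viability counter-read: CellTiter-Glo luminescence (30 min, room temperature) in the same p53RE-bla plates. These plates had been exposed to compounds for 16 h at 37 C.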

[3] = qHTS assay for small molecules that induce genotoxicity in human embryonic kidney cells expressing luciferase-tagged ATAD5 - cell viability (AID 651634; calls by dose curve; note: nearly all actives have a fitted effect of over 25% in size; note: potency is the fitted concentration of half-maximal effect)
Method in brief: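 Here HEK293T cells with the ATAD5 luciferase reporter are incubated with test compounds for 15.5 hr, and cytotoxicity is then gauged by measuring protease activity in live cells using fluorescence.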

[4] = qHTS assay to test for compound auto fluorescence at 590 nm (red) in HepG2 cells (AID 720674)
Method in brief: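 Red autofluorescence (Ex/Em 540/590 nm, Rose Bengal sodium equivalents) was measured in HepG2 cells, 2,000 per well in MEM plus 10% FBS, plated overnight at 37 C. Readings were taken 1 hr after adding 23 nL compound or DMSO, at 37 C and 5% CO2.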

[5] = qHTS assay to test for compound auto fluorescence at 535 nm (green) in HepG2 cells (AID 720675)
[6] = qHTS assay to test for compound auto fluorescence at 460 nm (blue) in HEK293 cells (AID 720678)
Method in brief: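 Blue-channel (Ex/Em 405/460 nm) intensity measured in HEK293 cultures after overnight compound exposure at 37C; signal expressed relative to triamterene. Cells plated 2,000 per well in 10% dialyzed FBS medium and allowed 4-5 hr to attach.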

[7] = qHTS assay to test for compound auto fluorescence at 590 nm (red) in HEK293 cells (AID 720679)
Method in brief: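 Red-channel autofluorescence (Ex/Em 540/590 nm; Rose Bengal sodium reference) was measured after overnight 37C, 5% CO2 exposure of attached HEK293 cells, 2,000 per well in medium with 10% dialyzed FBS.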

[8] = qHTS assay to test for compound auto fluorescence at 535 nm (green) in HEK293 cells (AID 720680)
[9] = qHTS assay to test for compound auto fluorescence at 460 nm (blue) in HEK293 cell free culture (AID 720681)
Method in brief: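 Blue fluorescence (Ex 405/Em 460 nm, triamterene-equivalent) was read immediately after pin transfer of compound or DMSO into medium (DMEM, 10% FBS) without cells.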

[10] = qHTS assay to test for compound auto fluorescence at 535 nm (green) in HEK293 cell free culture (AID 720682)
Method in brief: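 Read-out: 485/535 nm fluorescence intensity, calibrated against fluorescein. Medium only (DMEM + 10% FBS, no cells); test compound or DMSO vehicle added by pintool before plate reading.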

[11] = qHTS assay to test for compound auto fluorescence at 590 nm (red) in HEK293 cell free culture (AID 720683)
Method in brief: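 Red-channel autofluorescence of compounds in culture medium (DMEM, 10% FBS), no cells, measured at 540/590 nm. Rose Bengal sodium is the reference fluorophore for equivalence.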

[12] = qHTS assay to test for compound auto fluorescence at 590 nm (red) in HepG2 cell free culture (AID 720684)
Method in brief: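 No cells present: MEM + 10% FBS only. Compound pinned in, red label read (540/590 nm). Activity = fluorescence equivalent to Rose Bengal sodium.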

[13] = qHTS assay to test for compound auto fluorescence at 460 nm (blue) in HepG2 cell free culture (AID 720685)
Method in brief: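 Cell-free plates of MEM plus 10% FBS received 23 nL compound or DMSO vehicle; blue-channel (405/460 nm) intensity scored against triamterene as reference fluorophore.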

[14] = qHTS assay to test for compound auto fluorescence at 535 nm (green) in HepG2 cell free culture (AID 720686)
[15] = qHTS assay to test for compound auto fluorescence at 460 nm (blue) in HepG2 cells (AID 720687)
Method in brief: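 Blue-channel autofluorescence (Ex/Em 405/460 nm, triamterene-equivalent) was measured after 1 hr compound exposure at 37 C, 5% CO2. Cells were HepG2, plated overnight at 37 C in MEM plus 10% FBS.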

[16] = qHTS assay for small molecule disruptors of the mitochondrial membrane potential (AID 720635); note: potency is the fitted concentration of half-maximal effect
Method in brief: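 Mitochondrial membrane potential tracked with Mito-MPS dye, red aggregates (ex 540/em 590 nm) against green monomers (ex 490/em 535 nm). Compound treatment 1 hr at 37C, dye 30 min in HepG2.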

[17] = target: Glucocorticoid receptor (Homo sapiens) (UniProt P04150); test: qHTS assay to identify small molecule agonists of the glucocorticoid receptor (GR) signaling pathway (AID 720691; active = well fitted activation curve with a large enough effect in the signal ratio in the repeat runs, not every such curve was filed as active; the % refers to the signal ratio); conditions: GR-bla HeLa, beta-lactamase reporter ratio, 18 h; activation: at 62.4 µM (top of the series)
Chain of Glucocorticoid receptor (Homo sapiens) (P04150 whole entry, looked up): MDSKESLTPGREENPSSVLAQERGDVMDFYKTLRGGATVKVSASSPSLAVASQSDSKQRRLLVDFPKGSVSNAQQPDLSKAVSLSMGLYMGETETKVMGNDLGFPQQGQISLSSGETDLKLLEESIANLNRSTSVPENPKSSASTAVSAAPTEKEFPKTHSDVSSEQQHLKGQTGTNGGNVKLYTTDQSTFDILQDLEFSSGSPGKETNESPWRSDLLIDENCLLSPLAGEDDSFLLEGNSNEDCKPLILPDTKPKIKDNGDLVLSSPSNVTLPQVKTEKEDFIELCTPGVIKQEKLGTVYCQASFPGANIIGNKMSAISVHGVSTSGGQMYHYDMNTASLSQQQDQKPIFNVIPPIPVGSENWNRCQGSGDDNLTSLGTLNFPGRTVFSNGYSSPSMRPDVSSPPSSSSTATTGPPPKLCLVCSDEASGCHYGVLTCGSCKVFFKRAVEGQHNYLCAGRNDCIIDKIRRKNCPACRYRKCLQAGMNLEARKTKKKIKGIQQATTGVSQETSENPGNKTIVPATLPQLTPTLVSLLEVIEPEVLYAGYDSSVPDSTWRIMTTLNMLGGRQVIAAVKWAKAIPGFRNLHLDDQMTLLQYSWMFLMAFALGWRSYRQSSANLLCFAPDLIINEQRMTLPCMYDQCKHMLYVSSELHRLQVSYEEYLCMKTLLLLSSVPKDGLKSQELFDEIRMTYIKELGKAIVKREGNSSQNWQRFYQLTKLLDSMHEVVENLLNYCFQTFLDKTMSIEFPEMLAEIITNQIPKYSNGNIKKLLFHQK
Method in brief: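 Compounds in DMSO, alongside positive controls, were added to GR-bla HeLa reporter cells and incubated 18 h at 37 C; GRE-driven beta-lactamase was detected by fluorescence after 2 h with FRET substrate at room temperature.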

[18] = target: Glucocorticoid receptor (Homo sapiens) (UniProt P04150); test: qHTS assay to identify small molecule antagonists of the glucocorticoid receptor (GR) signaling pathway (AID 720692; active = well fitted inhibition curve with a large enough effect in the signal ratio in the repeat runs, not every such curve was filed as active; the % refers to the signal ratio; note: potency is the fitted concentration of half-maximal effect)
Method in brief: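 In a 1536-well cell format, compounds were added 4 h after seeding GR-bla HeLa cells, together with dexamethasone at 5 nM final; reporter activity was measured by FRET-substrate fluorescence following 18 h at 37 C.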

[19] = qHTS assay for small molecule disruptors of the mitochondrial membrane potential - cell viability (AID 720634; calls by dose curve; note: nearly all actives have a fitted effect of over 20% in size; note: potency is the fitted concentration of half-maximal effect)
Method in brief: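 Viability of HepG2 cells is scored from ATP content by luminescence; cells are exposed to compound for 1 hr at 37 C and 5% CO2, then dosed with m-MPI dye before the CellTiter-Glo reagent.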

Compound	Potency [1]	Potency [2]	Potency [3]	Potency [4]	Potency [5]	Potency [6]	Potency [7]	outcome [8]	Potency [9]	outcome [10]	Potency [11]	Potency [12]	Potency [13]	Potency [14]	Potency [15]	Potency [16]	Potency [17]	Potency [18]	Potency [19]
CCCCCCCCNC(C)C(O)c1ccc(SC(C)C)cc1 (configuration not stated)	inactive	10.6 µM (active)	10.6 µM (active)	inactive	inactive	inactive	inactive	inactive	inactive	inactive	inactive	inactive	inactive	inactive	inactive	–	–	–	–
CC(C)(C)C(=O)OCOC(=O)C1N2C(=O)CC2S(=O)(=O)C1(C)C (configuration not stated)	inactive	inactive	inactive	inactive	inactive	inactive	–	inactive	inactive	inactive	inactive	inactive	inactive	inactive	inactive	–	–	–	–
C[C@H](CCC(=O)O)[C@H]1CC[C@H]2[C@@H]3CC[C@@H]4C[C@H](O)CC[C@]4(C)[C@H]3CC[C@]12C	inactive	27.2 µM (active) and 27.3 µM (active)	inactive	inactive	inactive	inactive	inactive	inactive	inactive	inactive	inactive	inactive	inactive	–	inactive	60.9 µM (active)	inactive	19.4 µM (active) and 43.6 µM (active)	–
CCCCCCCCCCCCCCCCCC[N+](C)(C)C	inactive	61.3 µM (active)	61.3 µM (active)	inactive	inactive	inactive	–	inactive	inactive	inactive	inactive	inactive	inactive	inactive	–	48.7 µM (active)	–	–	–
CC(C)c1ccc2c(c1)CC[C@H]1[C@](C)(CN)CCC[C@]21C	inactive	27.3 µM (active)	38.6 µM (active)	inactive	inactive	inactive	inactive	inactive	inactive	inactive	inactive	inactive	inactive	inactive	inactive	–	–	–	–
Cc1cc(CCN2CCN(c3nsc4ccccc34)CC2)cc2c1NC(=O)CC2(C)C	inactive	43.3 µM (active)	61.1 µM (active)	inactive	inactive	inactive	inactive	inactive	inactive	inactive	inactive	inactive	inactive	inactive	inactive	–	inactive	–	54.5 µM (active)
CCc1oc2ccccc2c1C(=O)c1cc(Br)c(O)c(Br)c1	inactive	26.6 µM (active)	inactive	inactive	inactive	inactive	inactive	inactive	inactive	inactive	inactive	inactive	inactive	inactive	inactive	5.96 µM (active)	inactive	15.1 µM (active)	–
Nc1c(Cl)cc(Cl)cc1Cl	inactive	inactive	inactive	inactive	inactive	inactive	inactive	inactive	inactive	inactive	inactive	inactive	inactive	inactive	inactive	–	inactive	inactive	inactive
CCc1cc(SCc2sc(-c3ccc(C(F)(F)F)cc3)nc2CN2CCN(c3ccc(OC)cc3)CC2)ccc1OCC(=O)O	inactive	9.69 µM (active)	48.6 µM (active)	inactive	inactive	inactive	–	inactive	inactive	inactive	inactive	inactive	inactive	inactive	inactive	19.3 µM (active)	–	–	–
COc1cc(-c2nc(NC(=O)c3cc4cc(C)cc(C)c4n3CC(=O)O)sc2CCC2CCCCC2)c(OC)cc1Cl	inactive	3.97 µM (active)	39.7 µM (active)	inactive	inactive	inactive	–	inactive	inactive	inactive	inactive	inactive	inactive	–	inactive	–	–	–	inactive
CCC1OCC(COc2ccc(Oc3ccccc3)cc2)O1 (configuration not stated)	inactive	inactive	inactive	inactive	inactive	inactive	inactive	inactive	inactive	inactive	inactive	inactive	inactive	inactive	inactive	–	inactive	–	inactive
CC(C)n1nc(-c2cc3cc(O)ccc3[nH]2)c2c(N)ncnc21	9.44 µM (active)	26.6 µM (active)	0.75 µM (active)	inactive	inactive	inactive	inactive	inactive	inactive	inactive	inactive	inactive	inactive	inactive	inactive	–	–	–	inactive
CCC(N)(CO)CO	inactive	inactive	inactive	inactive	inactive	inactive	–	inactive	inactive	inactive	inactive	inactive	inactive	inactive	inactive	inactive	inactive	inactive	–

Source: PubChem BioAssay (Tox21)
